Test results taken from the supplement of paper PMC3342239.

test system: Saccharomyces cerevisiae; assay: fraction of cells in G1 phase (DNA content, flow cytometry); higher = more cells with unreplicated DNA (G1 delay); settings: temperature: 30 C; YPD; JTY2953 pdr5 snq2 (sensitized); drug added to: cultures diluted from stationary phase; 6-7 h
Outline: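 Yeast (S. cerevisiae) in YPD at 30°C was treated with library drugs, and cells were then fixed in ethanol, stained with SYTOX Green and counted by flow cytometry over 10,000 events. Sensitized JTY2953 diluted 1∶200 from an overnight culture got a final 20 µg/ml and was fixed 6–7 h later; other runs dosed dividing JTY2953 (fixed at 6 h) or BY4741 (fixed at 4.33 h). G1 fraction means the Dean-Jett-Fox G1 peak area relative to the G1 and G2/M areas together.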

Compound | fraction of cells in G1 phase
Nc1nc(O)c2ncn(CCC(CO)CO)c2n1 [Penciclovir] (78.9694 µM) | 0.461
O=C(CCCN1CCC(O)(c2cccc(C(F)(F)F)c2)CC1)c1ccc(F)cc1 [Trifluperidol 2HCl] (48.8487 µM) | 0.563
Nc1nc(=O)n([C@@H]2CS[C@H](CO)O2)cc1F [Emtricitabine] (80.8899 µM) | 0.481
CC1(C)S[C@@H]2[C@H](NC(=O)COc3ccccc3)C(=O)N2[C@H]1C(=O)O [Pencillin v potassium] (57.2429 µM) | 0.461
C[N+](C)(C)[C@@H](Cc1c[nH]c(=S)[nH]1)C(=O)[O-] [Ergothioneine] (87.2209 µM) | 0.464
CC(=O)S[C@@H]1CC2=CC(=O)CC[C@]2(C)[C@H]2CC[C@@]3(C)[C@@H](CC[C@@]34CCC(=O)O4)[C@H]12 [Spironolactone] (48.0095 µM) | 0.531
COc1cc(C)c(/C=C/C(C)=C/C=C/C(C)=C/C(=O)O)c(C)c1C [Acitretin] (61.2745 µM) | 0.563
